In all, about 5,500 compounds went through this assay and about 2,000 (36%) were called active. About 18% were inconclusive and are not listed. Cut-off read from the data, not from the text of the source: active = normalized growth mostly below about 0.91 (no sharp cut-off); inconclusive = no clear call, values can overlap the other calls; inactive = mostly above about 0.92. This is one part of the list.
Assay: chemical genetic growth profiling, strain panel (AID 1159580);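 note: tested at 20 µM; growth read once vehicle control cultures reached saturation at 30 °C; 1 = growth at the plate median or of vehicle wells; lower values mean less growth of the strain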
Conditions: growth OD

Measured: normalized growth

CN1CC(=O)N=C1N
inactive: S. cerevisiae deletion strains, locus YJR043C, strain POL32, stronger effect = lower value 1.01 | S. cerevisiae deletion strains, locus YJR066W, strain TOR1, stronger effect = lower value 0.902 | S. cerevisiae deletion strains, locus YJR075W, strain HOC1, stronger effect = lower value 1.01 | S. cerevisiae deletion strains, locus YKL009W, strain mrt4, stronger effect = lower value 1.05 | S. cerevisiae deletion strains, locus YKL068W, stronger effect = lower value 0.996 | S. cerevisiae deletion strains, locus YKL085W, strain MDH1 (second series), stronger effect = lower value 0.998 | S. cerevisiae deletion strains, locus YKL085W, strain MDH1, stronger effect = lower value 0.998 | S. cerevisiae deletion strains, locus YKL160W, strain elf1, stronger effect = lower value 1.01 | S. cerevisiae deletion strains, locus YKR001C, strain vps1, stronger effect = lower value 1.01 | S. cerevisiae deletion strains, locus YKR026C, strain gcn3, stronger effect = lower value 0.994 | S. cerevisiae deletion strains, locus YKR091W, strain srl3, stronger effect = lower value 1.02 | S. cerevisiae deletion strains, locus YLL001W, strain dnm1, stronger effect = lower value 1.01 | S. cerevisiae deletion strains, locus YLL026W, stronger effect = lower value 1.02 | S. cerevisiae deletion strains, locus YLL041C, strain sdh2, stronger effect = lower value 1.02 | S. cerevisiae deletion strains, locus YLR027C, strain aat2, stronger effect = lower value 1.03 | S. cerevisiae deletion strains, locus YLR039C, strain RIC1, stronger effect = lower value 1.04 | S. cerevisiae deletion strains, locus YLR058C, strain SHM2, stronger effect = lower value 1.01 | S. cerevisiae deletion strains, locus YLR102C, strain apc9, stronger effect = lower value 0.992 | S. cerevisiae deletion strains, locus YLR113W, strain HOG1, stronger effect = lower value 0.94 | S. cerevisiae deletion strains, locus YLR221C, strain rsa3, stronger effect = lower value 1.05 | S. cerevisiae deletion strains, locus YLR258W, strain gsy2, stronger effect = lower value 1.03 | S. cerevisiae deletion strains, locus YLR262C, strain YPT6 (second series), stronger effect = lower value 1.09 | S. cerevisiae deletion strains, locus YLR262C, strain YPT6, stronger effect = lower value 1.08 | S. cerevisiae deletion strains, locus YLR268W, strain sec22, stronger effect = lower value 0.977 | S. cerevisiae deletion strains, locus YLR320W, strain mms22, stronger effect = lower value 1.07 | S. cerevisiae deletion strains, locus YLR330W, strain CHS5, stronger effect = lower value 1.01 | S. cerevisiae deletion strains, locus YLR342W, strain FKS1 (second series), stronger effect = lower value 0.984 | S. cerevisiae deletion strains, locus YLR342W, strain FKS1, stronger effect = lower value 1.03 | S. cerevisiae deletion strains, locus YLR357W, strain rsc2, stronger effect = lower value 1.01 | S. cerevisiae deletion strains, locus YLR370C, strain arc18, stronger effect = lower value 1.02 | S. cerevisiae deletion strains, locus YLR371W, strain rom2, stronger effect = lower value 0.985 | S. cerevisiae deletion strains, locus YLR384C, strain iki3, stronger effect = lower value 1.01 | S. cerevisiae deletion strains, locus YLR418C, strain cdc73, stronger effect = lower value 0.98 | S. cerevisiae deletion strains, locus YML016C, strain PPZ1, stronger effect = lower value 1.01 | S. cerevisiae deletion strains, locus YML032C, strain rad52, stronger effect = lower value 0.987 | S. cerevisiae deletion strains, locus YML120C, strain ndi1, stronger effect = lower value 1.03 | S. cerevisiae deletion strains, locus YML124C, strain tub3, stronger effect = lower value 0.992 | S. cerevisiae deletion strains, locus YMR058W, strain fet3, stronger effect = lower value 1.04 | S. cerevisiae deletion strains, locus YMR078C, strain ctf18, stronger effect = lower value 1 | S. cerevisiae deletion strains, locus YMR125W, strain sto1, stronger effect = lower value 1.02 | S. cerevisiae deletion strains, locus YMR129W, stronger effect = lower value 1.01 | S. cerevisiae deletion strains, locus YMR205C, strain PFK2, stronger effect = lower value 1.08 | S. cerevisiae deletion strains, locus YMR223W, strain ubp8, stronger effect = lower value 0.992 | S. cerevisiae deletion strains, locus YMR231W, strain pep5, stronger effect = lower value 1.01 | S. cerevisiae deletion strains, locus YMR307W, strain GAS1, stronger effect = lower value 0.998 | S. cerevisiae deletion strains, locus YNL067W, strain RPL9B, stronger effect = lower value 1.01 | S. cerevisiae deletion strains, locus YNL071W, strain lat1, stronger effect = lower value 1.03 | S. cerevisiae deletion strains, locus YNL128W, strain TEP1, stronger effect = lower value 1.04 | S. cerevisiae deletion strains, locus YNL183C, strain NPR1, stronger effect = lower value 0.893 | S. cerevisiae deletion strains, locus YNL209W, strain ssb2, stronger effect = lower value 1.03 | S. cerevisiae deletion strains, locus YNL233W, strain BNI4, stronger effect = lower value 1.01 | S. cerevisiae deletion strains, locus YNL248C, strain rpa49, stronger effect = lower value 1.02 | S. cerevisiae deletion strains, locus YNL250W, strain rad50, stronger effect = lower value 0.996 | S. cerevisiae deletion strains, locus YNL271C, strain bni1, stronger effect = lower value 0.991 | S. cerevisiae deletion strains, locus YNL298W, strain CLA4, stronger effect = lower value 0.988 | S. cerevisiae deletion strains, locus YNL307C, strain MCK1, stronger effect = lower value 0.98 | S. cerevisiae deletion strains, locus YNL322C, strain KRE1 (second series), stronger effect = lower value 1.02 | S. cerevisiae deletion strains, locus YNL322C, strain KRE1, stronger effect = lower value 1.01 | S. cerevisiae deletion strains, locus YNR049C, strain mso1, stronger effect = lower value 1.01 | S. cerevisiae deletion strains, locus YNR052C, strain pop2, stronger effect = lower value 0.991 | S. cerevisiae deletion strains, locus YOL012C, strain htz1 2.03 | S. cerevisiae deletion strains, locus YOL147C, strain pex11, stronger effect = lower value 0.99 | S. cerevisiae deletion strains, locus YOR001W, strain rrp6, stronger effect = lower value 1.02 | S. cerevisiae deletion strains, locus YOR061W, strain CKA2, stronger effect = lower value 1.01 | S. cerevisiae deletion strains, locus YOR069W, strain VPS5, stronger effect = lower value 1.01 | S. cerevisiae deletion strains, locus YOR070C, strain gyp1, stronger effect = lower value 1.03 | S. cerevisiae deletion strains, locus YOR080W, strain dia2, stronger effect = lower value 1.02 | S. cerevisiae deletion strains, locus YOR083W, strain WHI5, stronger effect = lower value 1.01 | S. cerevisiae deletion strains, locus YOR106W, strain vam3, stronger effect = lower value 1.02 | S. cerevisiae deletion strains, locus YOR136W, strain idh2, stronger effect = lower value 0.996 | S. cerevisiae deletion strains, locus YOR144C, strain elg1, stronger effect = lower value 0.997 | S. cerevisiae deletion strains, locus YOR184W, strain ser1, stronger effect = lower value 1.03 | S. cerevisiae deletion strains, locus YOR231W, strain MKK1, stronger effect = lower value 0.964 | S. cerevisiae deletion strains, locus YOR265W, strain rbl2, stronger effect = lower value 1.01 | S. cerevisiae deletion strains, locus YOR270C, strain vph1, stronger effect = lower value 1.11 | S. cerevisiae deletion strains, locus YOR290C, strain snf2, stronger effect = lower value 1.02 | S. cerevisiae deletion strains, locus YOR316C, strain cot1, stronger effect = lower value 0.993 | S. cerevisiae deletion strains, locus YPL051W, strain arl3, stronger effect = lower value 1.02 | S. cerevisiae deletion strains, locus YPL055C, strain LGE1, stronger effect = lower value 1.03 | S. cerevisiae deletion strains, locus YPL078C, strain atp4, stronger effect = lower value 1.02 | S. cerevisiae deletion strains, locus YPL106C, strain sse1, stronger effect = lower value 1.02 | S. cerevisiae deletion strains, locus YPL240C, strain hsp82, stronger effect = lower value 1.02 | S. cerevisiae deletion strains, locus YPL256C, strain CLN2, stronger effect = lower value 0.946 | S. cerevisiae deletion strains, locus YPR119W, strain clb2, stronger effect = lower value 0.991 | S. cerevisiae deletion strains, locus YPR141C, strain kar3, stronger effect = lower value 0.989 | S. cerevisiae deletion strains, locus YPR163C, strain tif3, stronger effect = lower value 0.982 | S. cerevisiae deletion strains, locus YPR167C, strain met16, stronger effect = lower value 0.979 | S. cerevisiae deletion strains, strain wtn01, stronger effect = lower value 0.974 | S. cerevisiae strains, strain wild type, stronger effect = lower value 1.01

Source: PubChem BioAssay AID1159580 (chemical genetic matrix, 2015)
